Results from PubChem BioAssay (EPA / NIEHS).
The source made the active and inactive calls. The calls were made as follows: active = hit-call score of the fitted dose curve at least 0.9, where 1 is the maximum; inconclusive = response in the unintended direction; inactive = score below 0.9.

Biological target: Estrogen receptor (Homo sapiens) (UniProt P03372)
Assay: OT_ER_ERaERa_1440: Odyssey Thera (OT) 24-hour HEK293T Protein-Complementation Assay for Estrogen Receptor-alpha/-alpha Homodimer (AID 2283349);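 also: hits raise fluorescence above DMSO for agonists and antagonists alike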
Method: OT_ER_ERaERa_1440 is a cell-based assay that uses HEK293T, a human kidney cell line, with measurements taken at 24 hours after chemical dosing in a 384-well plate.OT_ER_ERaERa_1440 is one of one assay component(s) measured or calculated from the OT_ER_ERaERa_1440 assay. It is designed to make measurements of protein fragment complementation, a form of binding reporter, as detected with fluorescence intensity signals by Protein-fragment Complementation technology.Data from the assay component OT_ER_ERaERa_1440 was analyzed into 1 assay endpoint. This assay endpoint, OT_ER_ERaERa_1440, was analyzed in the positive analysis fitting direction relative to DMSO as the negative control and baseline of activity. Using a type of binding reporter, measures of receptor for gain-of-signal activity can be used to understand the binding at the pathway-level as they relate to the gene ESR1. Furthermore, this assay endpoint can be referred to as a primary readout, because the performed assay has only produced 1 assay endpoint. To generalize the intended target to other relatable targets, this assay endpoint is annotated to the nuclear receptor intended target family, where the subfamily is steroidal.
Protein-fragment complementation assay, or PCA, is a method for the identification and quantification of protein-protein interactions. In the PCA, the proteins of interest ("bait" and "prey") are each covalently linked to fragments of a third protein (e.g. DHFR, which acts as a "reporter"). Interaction between the bait and the prey proteins brings the fragments of the reporter protein in close proximity to allow them to form a functional reporter protein whose activity can be measured. The OT ER alpha / ER alpha assay is a homodimer PCA of the ligand binding domain (amino acids 310-547) of human ER alpha stably expressed in HEK293T cells. […] Fluorescent signal in the basal state of the assay is very low and is primarily punctuate and cytoplasmic. Modulation of this assay is quantified as an increase in mean fluorescence intensity in the nucleus (for agonists) or in the nucleus and cytoplasm (antagonists) relative to vehicle controls, and can be quantified on a high content imaging device or a laser scanning cytometer. The latter instrument is favored for this assay because of the rapid mode of data acquisition, the ability to acquire data from the entire cell population in a well (as opposed to a fraction of the well on the high content devices) and the larger dynamic range typically achieved with this instrument. To assess sensitivity of the ER alpha/ER alpha LBD assay to ligand, cells were treated with the ER agonist 17 beta-estradiol (E2) in 10-point concentration- response format for 24 hours and monitored response on a laser scanning plate cytometer (Acumen eX3; TTP Lab Tech).

Sequence of Estrogen receptor (Homo sapiens) (P03372 whole entry, looked up): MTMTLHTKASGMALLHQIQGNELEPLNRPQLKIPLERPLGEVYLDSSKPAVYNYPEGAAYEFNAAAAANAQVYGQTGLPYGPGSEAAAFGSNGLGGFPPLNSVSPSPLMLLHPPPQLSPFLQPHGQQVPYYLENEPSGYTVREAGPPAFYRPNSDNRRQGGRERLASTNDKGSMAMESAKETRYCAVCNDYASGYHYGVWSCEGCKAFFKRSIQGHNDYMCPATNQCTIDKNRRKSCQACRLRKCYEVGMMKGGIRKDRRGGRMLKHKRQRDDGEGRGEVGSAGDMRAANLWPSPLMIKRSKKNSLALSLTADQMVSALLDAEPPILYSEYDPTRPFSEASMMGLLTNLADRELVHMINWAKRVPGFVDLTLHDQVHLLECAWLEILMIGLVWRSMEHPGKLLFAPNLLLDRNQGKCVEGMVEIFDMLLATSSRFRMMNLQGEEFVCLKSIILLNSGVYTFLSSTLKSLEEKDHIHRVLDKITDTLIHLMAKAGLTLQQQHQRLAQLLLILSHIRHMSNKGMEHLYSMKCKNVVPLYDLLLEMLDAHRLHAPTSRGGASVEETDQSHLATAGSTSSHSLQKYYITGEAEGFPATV

| Structure (SMILES) | outcome | AC50 |
| --- | --- | --- |
| CCn1nc(Cc2ccccc2)cc1C1CCN(C[C@H]2C[C@H](N(C)[C@@H](C(=O)O)C(C)C)C[C@@H]2c2cccc(F)c2)CC1 | inactive | – |
| COC(=O)c1c(Cl)c(Cl)c(C(=O)OC)c(Cl)c1Cl | inactive | – |
| Cn1cnc([N+](=O)[O-])c1Sc1ncnc2nc[nH]c12 | inactive | – |
| CCCC(=O)OCC | inactive | – |
| O=P(OC(CCl)CCl)(OC(CCl)CCl)OC(CCl)CCl | inactive | – |
| CCOC(=O)COc1ccc2c(c1)CC(NCC(O)c1cccc(Cl)c1)CC2 (stereo not given) | inactive | – |
| CCC(C)(C)C(=O)O[C@H]1C[C@@H](C)C=C2C=C[C@H](C)[C@H](CC[C@@H]3C[C@@H](O)CC(=O)O3)[C@H]21 | inactive | – |
| COc1ccc(-n2nc(C(F)F)cc2-c2ccc(S(C)=O)cc2)cc1 (stereo not given) | inactive | – |
| C=CCCCCCCCCC(=O)O | inactive | – |
| CCCCC(CC)COC(=O)CCCCCCCCC(=O)OCC(CC)CCCC (stereo not given) | – | 12.1 µM (active) |
| O=C(O)c1cccc(Oc2ccccc2)c1 | inactive | – |
| O=c1[nH]c2ccc(S(=O)CCN3CCC(Cc4ccc(F)cc4)CC3)cc2o1 (stereo not given) | inactive | – |
| Cn1c(=O)cc(Oc2ccc(F)cc2F)c2cnc(NCC(C)(C)O)nc21 | – | 50 µM (active) |
| COc1cccc(-c2ccc(/C=C\CN3CCCCCC3)cc2Cl)c1 | inactive | – |
| COc1ccc2sc(C(=O)Nc3nnn[nH]3)c(OC(C)C)c2c1 | inactive | – |
| O=C(NS(=O)(=O)/C=C/c1ccccc1)c1ccc(F)cc1Cl | inactive | – |
| CCCCCCCCO | inactive | – |
| O=c1n(CC2CO2)c(=O)n(CC2CO2)c(=O)n1CC1CO1 (stereo not given) | inactive | – |
| CC(C)=CCCC(C)=CC=O | inactive | – |
| Cc1ccc(S(=O)(=O)O)cc1C | inactive | – |
| CC[C@H](C)C(=O)O[C@H]1C[C@@H](C)C=C2C=C[C@H](C)[C@H](CC[C@@H]3C[C@@H](O)CC(=O)O3)[C@H]21 | inactive | – |
| Nc1ccc(Nc2ccccc2)cc1 | inactive | – |
| Cc1ccc(N)cc1O | inactive | – |
| CC(C)=CCCC(C)CCO (stereo not given) | inactive | – |
| CC[C@H]1CC[C@H](NCc2cc3c(cc2OC)[C@H]2C[C@H]2C(=O)N3C)[C@H](c2ccccc2)N1 | inactive | – |
| CC(C)CCO | inactive | – |
| COC(=O)CC(=O)OC | inactive | – |
| CC/C(=C\C(=N/O)C(N)=O)C(C)[N+](=O)[O-] (stereo not given) | inactive | – |
| COC(=O)c1ccccc1O | inactive | – |
| C=CC(=C)CCC=C(C)C | inactive | – |
